From the supplement of paper PMC10849652
Targets with a hit are over-represented here; the source holds about 8,800 in all. About 0.5% of all pairs of compound and target were hits. Unmarked numbers belong to inactive results.

compound: C/C(=N\NC(=O)C1=CC(=CC=C1)S(=O)(=O)N2CCOCC2)/C3=C(C=CC(=C3)Cl)O; assay: log2 fold change, soluble protein after heating vs DMSO (PISA); higher = thermal stabilisation; K562 lysate, 10 uM; active = over 0.2 and 3.5 SD of the protein, either way, in both replicates (recomputed)
Procedure, shortened: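 Thermal stability, expressed as log-two fold change relative to solvent controls, is given from duplicates. Crude K562 extract in PBS pH 7.4 with 1 mM MgCl2, at 1 mg/mL protein, was treated with 10 μM compound for 30 min and heated in aliquots for 3 min across 48°C-58°C. After pooling, adjustment to 0.5% NP-40 at 4°C and centrifugation at 21,000xg for 90 min, supernatant protein was measured by TMTpro 16plex LC-MS/MS with channel sums equalised.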

Sequence of UniProt P09543 (P09543 whole entry, looked up): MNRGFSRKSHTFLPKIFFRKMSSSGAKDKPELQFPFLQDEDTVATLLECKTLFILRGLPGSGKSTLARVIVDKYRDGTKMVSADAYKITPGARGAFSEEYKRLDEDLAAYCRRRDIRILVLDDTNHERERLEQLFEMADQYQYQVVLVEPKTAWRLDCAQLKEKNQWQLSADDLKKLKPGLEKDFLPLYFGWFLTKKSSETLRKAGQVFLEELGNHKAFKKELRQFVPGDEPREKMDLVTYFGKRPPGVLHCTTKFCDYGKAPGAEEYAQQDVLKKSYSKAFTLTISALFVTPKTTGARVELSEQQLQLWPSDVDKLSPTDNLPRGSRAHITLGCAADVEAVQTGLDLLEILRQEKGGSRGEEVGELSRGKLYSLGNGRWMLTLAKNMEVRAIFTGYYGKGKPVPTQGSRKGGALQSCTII
Sequence of UniProt Q6PJW8 (Q6PJW8 whole entry, looked up): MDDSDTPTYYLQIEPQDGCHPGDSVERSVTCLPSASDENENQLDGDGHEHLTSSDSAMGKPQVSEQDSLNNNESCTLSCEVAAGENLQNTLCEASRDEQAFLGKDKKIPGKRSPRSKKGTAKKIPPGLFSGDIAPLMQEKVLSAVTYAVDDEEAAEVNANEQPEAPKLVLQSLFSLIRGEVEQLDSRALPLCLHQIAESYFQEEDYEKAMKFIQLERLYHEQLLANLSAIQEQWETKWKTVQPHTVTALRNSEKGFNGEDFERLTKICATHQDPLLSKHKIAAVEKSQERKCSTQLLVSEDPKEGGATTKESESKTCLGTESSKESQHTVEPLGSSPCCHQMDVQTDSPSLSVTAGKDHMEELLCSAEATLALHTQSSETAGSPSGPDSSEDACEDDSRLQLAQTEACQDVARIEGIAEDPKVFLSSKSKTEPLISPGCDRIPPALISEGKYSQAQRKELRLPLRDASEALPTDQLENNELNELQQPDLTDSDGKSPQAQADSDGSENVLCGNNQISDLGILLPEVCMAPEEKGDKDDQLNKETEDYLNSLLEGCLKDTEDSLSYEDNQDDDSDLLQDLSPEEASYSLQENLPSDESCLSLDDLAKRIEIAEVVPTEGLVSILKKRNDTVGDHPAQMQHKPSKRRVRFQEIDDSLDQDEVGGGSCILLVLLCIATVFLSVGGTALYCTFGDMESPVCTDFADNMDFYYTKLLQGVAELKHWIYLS
Sequence of UniProt Q96KC8 (Q96KC8 whole entry, looked up): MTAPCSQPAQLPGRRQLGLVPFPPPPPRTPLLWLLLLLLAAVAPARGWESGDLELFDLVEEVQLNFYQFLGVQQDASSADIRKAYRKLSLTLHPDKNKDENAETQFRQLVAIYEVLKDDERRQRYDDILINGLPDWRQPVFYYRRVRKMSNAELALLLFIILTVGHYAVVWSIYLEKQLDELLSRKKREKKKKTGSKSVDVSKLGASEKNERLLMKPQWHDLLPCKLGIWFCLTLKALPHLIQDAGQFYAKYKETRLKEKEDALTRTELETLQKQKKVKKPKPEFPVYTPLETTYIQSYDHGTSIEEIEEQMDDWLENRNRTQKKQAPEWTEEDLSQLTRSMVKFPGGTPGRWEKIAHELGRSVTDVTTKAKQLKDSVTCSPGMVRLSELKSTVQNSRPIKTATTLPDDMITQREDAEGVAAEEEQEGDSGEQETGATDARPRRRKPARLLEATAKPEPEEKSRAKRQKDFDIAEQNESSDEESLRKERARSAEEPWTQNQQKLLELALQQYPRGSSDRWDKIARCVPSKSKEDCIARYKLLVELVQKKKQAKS
Sequence of UniProt O76075 (O76075 whole entry, looked up): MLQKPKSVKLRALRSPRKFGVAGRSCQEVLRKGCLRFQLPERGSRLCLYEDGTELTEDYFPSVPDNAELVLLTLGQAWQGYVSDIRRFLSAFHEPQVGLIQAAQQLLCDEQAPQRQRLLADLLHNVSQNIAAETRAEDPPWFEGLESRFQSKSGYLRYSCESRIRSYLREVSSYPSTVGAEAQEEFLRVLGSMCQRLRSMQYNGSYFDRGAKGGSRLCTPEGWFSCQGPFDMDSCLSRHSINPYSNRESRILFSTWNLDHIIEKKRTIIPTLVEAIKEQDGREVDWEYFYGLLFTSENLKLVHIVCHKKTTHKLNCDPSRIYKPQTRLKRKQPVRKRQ
Sequence of UniProt P51790 (P51790 whole entry, looked up): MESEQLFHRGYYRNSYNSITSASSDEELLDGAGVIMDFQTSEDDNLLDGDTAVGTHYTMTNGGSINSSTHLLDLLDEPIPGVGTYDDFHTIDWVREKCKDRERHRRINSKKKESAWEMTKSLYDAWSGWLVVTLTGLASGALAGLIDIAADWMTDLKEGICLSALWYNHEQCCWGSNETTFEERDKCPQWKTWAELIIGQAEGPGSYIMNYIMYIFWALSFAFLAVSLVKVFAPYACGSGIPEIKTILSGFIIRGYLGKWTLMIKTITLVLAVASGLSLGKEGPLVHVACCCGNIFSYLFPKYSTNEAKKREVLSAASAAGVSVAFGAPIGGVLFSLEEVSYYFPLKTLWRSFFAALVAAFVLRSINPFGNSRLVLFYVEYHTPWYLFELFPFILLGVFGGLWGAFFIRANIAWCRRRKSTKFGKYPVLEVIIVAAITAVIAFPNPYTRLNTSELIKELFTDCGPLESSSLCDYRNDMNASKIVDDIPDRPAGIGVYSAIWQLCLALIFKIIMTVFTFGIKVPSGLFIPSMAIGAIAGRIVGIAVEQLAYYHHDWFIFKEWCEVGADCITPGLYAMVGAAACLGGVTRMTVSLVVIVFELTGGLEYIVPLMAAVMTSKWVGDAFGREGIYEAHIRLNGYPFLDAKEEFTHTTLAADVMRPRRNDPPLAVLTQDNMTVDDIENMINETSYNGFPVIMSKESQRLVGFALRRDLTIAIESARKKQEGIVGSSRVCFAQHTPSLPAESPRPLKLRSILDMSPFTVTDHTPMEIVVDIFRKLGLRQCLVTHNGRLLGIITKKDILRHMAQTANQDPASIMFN
Sequence of UniProt P83436 (P83436 whole entry, looked up): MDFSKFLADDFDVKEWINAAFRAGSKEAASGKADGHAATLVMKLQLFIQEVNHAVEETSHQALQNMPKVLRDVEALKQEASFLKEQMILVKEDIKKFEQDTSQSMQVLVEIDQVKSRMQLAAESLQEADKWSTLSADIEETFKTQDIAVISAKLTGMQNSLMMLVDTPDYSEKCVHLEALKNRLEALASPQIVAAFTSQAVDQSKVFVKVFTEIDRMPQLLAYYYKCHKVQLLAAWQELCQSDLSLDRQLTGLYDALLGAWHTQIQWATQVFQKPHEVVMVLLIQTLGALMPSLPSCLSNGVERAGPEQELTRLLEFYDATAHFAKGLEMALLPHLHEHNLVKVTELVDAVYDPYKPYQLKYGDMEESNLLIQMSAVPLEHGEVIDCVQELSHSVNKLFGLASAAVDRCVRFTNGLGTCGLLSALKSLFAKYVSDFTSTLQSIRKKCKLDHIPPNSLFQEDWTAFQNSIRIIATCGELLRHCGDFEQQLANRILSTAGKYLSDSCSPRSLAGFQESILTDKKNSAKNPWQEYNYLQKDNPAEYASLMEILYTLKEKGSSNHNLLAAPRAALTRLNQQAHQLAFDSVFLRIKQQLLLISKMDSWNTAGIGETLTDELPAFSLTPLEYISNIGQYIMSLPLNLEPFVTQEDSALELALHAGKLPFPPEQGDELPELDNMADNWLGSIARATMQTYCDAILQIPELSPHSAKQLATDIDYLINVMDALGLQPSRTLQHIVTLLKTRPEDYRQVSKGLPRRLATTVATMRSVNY
Sequence of UniProt Q9NSV4 (Q9NSV4 whole entry, looked up): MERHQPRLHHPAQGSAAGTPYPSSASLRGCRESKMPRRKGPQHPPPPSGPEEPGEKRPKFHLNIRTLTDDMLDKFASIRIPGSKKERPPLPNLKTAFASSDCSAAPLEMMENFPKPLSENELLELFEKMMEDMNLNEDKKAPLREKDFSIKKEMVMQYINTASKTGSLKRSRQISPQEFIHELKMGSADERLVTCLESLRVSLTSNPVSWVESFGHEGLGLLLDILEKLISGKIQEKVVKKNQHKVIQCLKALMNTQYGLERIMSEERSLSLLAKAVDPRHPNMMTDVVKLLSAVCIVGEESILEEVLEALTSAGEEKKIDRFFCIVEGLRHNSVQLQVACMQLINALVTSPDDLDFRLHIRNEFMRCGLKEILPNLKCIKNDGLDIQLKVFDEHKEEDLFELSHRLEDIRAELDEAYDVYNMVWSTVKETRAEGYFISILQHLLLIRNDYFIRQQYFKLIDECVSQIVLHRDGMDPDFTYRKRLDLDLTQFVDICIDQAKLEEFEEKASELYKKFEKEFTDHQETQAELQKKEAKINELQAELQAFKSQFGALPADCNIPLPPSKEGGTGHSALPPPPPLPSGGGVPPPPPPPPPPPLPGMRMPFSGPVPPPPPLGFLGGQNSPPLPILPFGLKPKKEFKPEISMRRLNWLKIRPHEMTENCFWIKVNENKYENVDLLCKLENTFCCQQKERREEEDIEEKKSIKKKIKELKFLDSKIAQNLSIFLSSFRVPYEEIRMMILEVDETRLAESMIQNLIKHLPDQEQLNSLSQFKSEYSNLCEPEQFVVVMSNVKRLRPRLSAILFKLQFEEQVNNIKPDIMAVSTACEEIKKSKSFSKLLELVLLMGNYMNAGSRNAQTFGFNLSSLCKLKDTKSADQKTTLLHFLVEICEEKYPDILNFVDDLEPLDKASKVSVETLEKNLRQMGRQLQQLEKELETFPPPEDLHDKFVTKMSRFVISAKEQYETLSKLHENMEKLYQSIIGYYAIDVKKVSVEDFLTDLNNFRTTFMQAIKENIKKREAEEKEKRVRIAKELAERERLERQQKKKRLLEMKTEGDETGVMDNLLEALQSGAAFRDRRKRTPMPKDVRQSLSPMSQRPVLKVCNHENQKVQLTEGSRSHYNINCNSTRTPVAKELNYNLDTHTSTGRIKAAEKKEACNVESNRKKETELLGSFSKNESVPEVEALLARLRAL
Sequence of UniProt Q8WUH1 (Q8WUH1 whole entry, looked up): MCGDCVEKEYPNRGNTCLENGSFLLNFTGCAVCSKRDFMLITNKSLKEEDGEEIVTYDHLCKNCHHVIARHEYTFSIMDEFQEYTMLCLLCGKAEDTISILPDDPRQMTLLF

Target | log2 fold change
CIB1 (UniProt Q99828) | 0.126
COL6A5 (UniProt A8TX70) | 0.161
DFFB (UniProt O76075) | 0.062
CSNK1G3 (UniProt Q9Y6M4) | -0.018
DNM2 (UniProt P50570) | -0.009
COPZ1 isoform 4 (UniProt P61923) | 0.065
DPH5 isoform 5 (UniProt Q9H2P9) | -0.028
COQ9 (UniProt O75208) | -0.075
DLD (UniProt P09622) | 0
CLP1 (UniProt Q92989) | 0.027
DMAC2L (UniProt Q99766) | 0.033
DOCK10 (UniProt Q96BY6) | -0.191
CIAO2A (UniProt Q9H5X1) | 0.029
DNAJC1 (UniProt Q96KC8) | -0.011
DIAPH3 (UniProt Q9NSV4) | 0.07
CNP (UniProt P09543) | -0.066
CHURC1 isoform 2 (UniProt Q8WUH1) | -0.13

Target | log2 fold change
CYCS (UniProt P99999) | -0.121
CSNK2B (UniProt P67870) | -0.107
DOCK8 (UniProt Q8NF50) | -0.073
CRABP2 (UniProt P29373) | -0.112
DENND6A (UniProt Q8IWF6) | 0.232
CHMP4A isoform 2 (UniProt Q9BY43) | 0.008
CLCN3 (UniProt P51790) | 0.043
DHRS11 (UniProt Q6UWP2) | -0.017
COTL1 (UniProt Q14019) | 0.04
CMBL (UniProt Q96DG6) | 0.047
CPT1A (UniProt P50416) | -0.034
DHRS1 (UniProt Q96LJ7) | 0.898 (active)
COG7 (UniProt P83436) | -0.007
CXorf38 (UniProt Q8TB03) | 0.067
CNST (UniProt Q6PJW8) | -0.013
CUX1 isoform 3 (UniProt P39880) | -0.017
DHFR (UniProt P00374) | 0.046
